High-throughput results deposited in PubChem by Broad Institute.
EZH2 inh – EZH2 (human) methyltransferase inhibition; Q15910; PRC2 H3K27 methylation, DELFIA TRF, 1 h; inhibition, % at 12.5 µM; 0.35% of 57,000 active;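 active means mean inhibition of replicates at least 50% and every single replicate also reaching 50%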;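 further: dimethyl H3K27 on biotinylated H3 21-44 peptide detected by antibody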
Target sequence (Q15910 whole entry, looked up): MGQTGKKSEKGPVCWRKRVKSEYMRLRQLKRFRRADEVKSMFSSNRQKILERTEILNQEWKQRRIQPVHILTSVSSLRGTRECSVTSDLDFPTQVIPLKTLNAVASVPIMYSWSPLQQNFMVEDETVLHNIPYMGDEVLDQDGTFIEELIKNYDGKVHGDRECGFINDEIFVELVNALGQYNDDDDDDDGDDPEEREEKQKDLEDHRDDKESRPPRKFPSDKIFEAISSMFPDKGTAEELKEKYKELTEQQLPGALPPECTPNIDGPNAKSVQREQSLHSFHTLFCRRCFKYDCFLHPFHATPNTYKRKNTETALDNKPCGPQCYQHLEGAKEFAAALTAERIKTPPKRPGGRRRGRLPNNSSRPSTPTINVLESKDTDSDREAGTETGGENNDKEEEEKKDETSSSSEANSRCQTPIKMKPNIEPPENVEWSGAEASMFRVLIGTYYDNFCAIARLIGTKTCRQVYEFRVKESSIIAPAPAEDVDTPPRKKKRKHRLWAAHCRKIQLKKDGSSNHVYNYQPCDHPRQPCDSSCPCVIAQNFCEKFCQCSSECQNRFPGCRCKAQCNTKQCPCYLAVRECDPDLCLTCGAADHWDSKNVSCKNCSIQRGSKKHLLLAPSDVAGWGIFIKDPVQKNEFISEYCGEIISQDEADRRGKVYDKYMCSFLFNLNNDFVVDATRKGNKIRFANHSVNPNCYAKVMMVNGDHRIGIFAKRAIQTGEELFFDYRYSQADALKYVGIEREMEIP
A number is an active result; - = inactive. The sample as a whole holds a higher share of hits than the screen did.

SMILES	EZH2 inh
O=C(NCc1ccccn1)C(=O)Nc1ccccc1F	-
CCn1c(SCC(N)=O)nnc1-c1ccncc1	-
c1ccc(OCCSc2nnc3n(-c4ccccc4)c4ccccc4n23)cc1	-
C[C@H]1CN([C@@H](C)CO)S(=O)(=O)c2ccc(-c3ccccc3)cc2O[C@H]1CN(C)Cc1cccc(F)c1	-
CCOC(=O)c1c(NC(=S)NC(=O)c2ccc3c(c2)OCCO3)sc(C(=O)OC)c1C	-
C[C@H](CO)N1C[C@H](C)[C@H](CN(C)Cc2ccccc2)Oc2cc(C#CC3CC3)ccc2S1(=O)=O	-
O=C(O)CCCCCCC(=O)N/N=C/c1ccc(F)cc1	-
COc1cc2c(c(O)c1OC)C(=O)CC(c1ccc(O)cc1)O2 (stereo unspecified)	-
Cc1cc(C)nc(SCC(O)COc2ccc(Cl)cc2)n1 (stereo unspecified)	-
Cc1cc(Oc2ccccc2)nc(SCC(=O)Nc2ccc(Cl)cc2Cl)n1	-
C[C@@H]1O[C@@H](Oc2cc(O)c3c(=O)c(O[C@@H]4O[C@@H](C)[C@H](O)[C@@H](O[C@@H]5OC[C@@H](O)[C@H](O)[C@H]5O)[C@H]4O[C@@H]4O[C@H](CO)[C@@H](O)[C@H](O)[C@H]4O)c(-c4ccc(O)cc4)oc3c2)[C@H](O)[C@H](O)[C@H]1O	-
CC(O)CCCc1cc(O)cc(O[C@@H]2O[C@H](CO)[C@@H](O)[C@H](O)[C@H]2O)c1 (stereo partly specified)	-
COc1ccc(C#Cc2ccc3c(c2)[C@]2(C(=O)N3)[C@H](c3ccccc3OCCO)N3[C@H](c4ccccc4)[C@H](c4ccccc4)OC(=O)[C@H]3[C@@H]2C(=O)O)cc1	59.4
COc1cc([C@H]2OC[C@H]3[C@@H]2CO[C@H]3c2ccc(OC)c(OC)c2)ccc1O	-
COC(=O)COc1cc(Cl)c(C2NC(=S)NC(c3ccccc3)=C2C(C)=O)cc1OC (stereo unspecified)	-
Cc1nnc(SCC(=O)Nc2cc(Cl)c(Cl)cc2Cl)s1	-
Cc1ccc(S(=O)(=O)N(C(=O)C2CCCCC2)c2ccc3oc(=O)sc3c2)c(C)c1	54
O=C(CCCCC(=O)N/N=C/c1ccncc1Br)NO	-
CCCc1cc(=O)oc2cc(OCc3cc(C(=O)O)oc3C)ccc12	-
Cc1nnc(SCC(=O)Nc2cccc(Cl)c2Cl)s1	-
C[C@@H]1CN([C@H](C)CO)S(=O)(=O)c2ccc(-c3ccccc3)cc2O[C@H]1CN(C)Cc1cccc(F)c1	55
C[C@H](CO)N1C[C@H](C)[C@@H](CN(C)Cc2ccc(-c3ccccc3)cc2)Oc2ccc(NS(=O)(=O)c3cccs3)cc2C1=O	-
O=C(O)CCCCCCC(=O)N/N=C/c1ccc(N(c2ccccc2)c2ccccc2)cc1	63
O=C(O)c1c(Sc2ccccc2)c2cc(Cl)ccc2n1Cc1ccc(Cl)cc1	64
CC(C(=O)Nc1cccc2ccccc12)N(c1ccc(Cl)cc1)S(C)(=O)=O (stereo unspecified)	-
SMILES	EZH2 inh
O=C(CSc1nc(N2CCCCC2)nc(N2CCCCC2)n1)Nc1ccc(F)cc1	-
O=C(NO)c1cccc(C(=O)N/N=C/c2cc(Br)ccc2O)c1	-
COc1cc(-c2nc3sc4c(c3c(=O)[nH]2)CCCC4)cc(Br)c1OCC(=O)O	-
O=C(CSc1nc2ccccc2s1)Nc1ccc(Cl)cc1	-
COc1cccc(C#Cc2cnc3c(c2)C(=O)N([C@H](C)CO)C[C@@H](C)[C@H](CN(C)C(=O)C2CCCCC2)O3)c1	95
Brc1ccc2noc(-c3ccccc3)c2c1	63
COC(=O)c1ccccc1NC(=O)COc1ccc(Br)cc1C	-
Cc1cc2oc(=O)cc(CN(C)Cc3ccccc3)c2cc1C(C)C	50
CS(=O)(=O)N(CC(=O)Nc1ccc(C(F)(F)F)cc1)c1cccc([N+](=O)[O-])c1	-
Cc1cc(C)c(C#N)c(SCC(=O)Nc2sc3c(c2C#N)CCC3)n1	-
O=C(CSc1nnnn1-c1ccccc1)Nc1ccc(F)c(Cl)c1	-
C=CCSc1n[nH]c(-c2ccc(C(F)(F)F)cc2)n1	-
CC(C)(C)OC(=O)N1CCC[C@H]1/C=N/NC(=O)CCCCCCC(=O)NO	-
CCCCCCCC/C=C/CCCCCCCC(=O)NCCO	-
Cc1ccc(/C=N/NC(=O)CCCCCC(=O)Nc2ccccc2O)o1	-
CCOc1ccccc1NC(=O)CSc1ncnc2sc(C)c(C)c12	-
COC(=O)c1ccc(NC(=O)CSc2nnc(-c3cccs3)n2-c2ccc(OC)cc2)cc1	-
C=CCNC(=O)[C@@H]1[C@H]2C(=O)O[C@H](c3ccccc3)[C@H](c3ccccc3)N2[C@H](c2ccccc2OCCO)[C@@]12C(=O)Nc1ccc(C#Cc3ccc(OC)cc3)cc12	-
O=C(NO)c1cccc(C(=O)N/N=C/c2ccc(O)c(O)c2O)c1	95.0
CC1=CC(=O)C2C(C)(C)CC(O)CC2(C)C1(O)CO (stereo unspecified)	-
C=CCNC(=O)[C@H]1[C@@H]2C(=O)O[C@@H](c3ccccc3)[C@@H](c3ccccc3)N2[C@@H](c2ccccc2OCCO)[C@]12C(=O)Nc1ccc(C#Cc3ccc(OC)cc3)cc12	-
COc1cc([C@H]2OC[C@H]3[C@@H]2CO[C@@H]3c2ccc(O)c(OC)c2)ccc1O	79.7
CC1CCC2(C)C(CC(O)C(O)C2(O)CO)C1(C)CCc1ccoc1 (stereo unspecified)	-
O=C(CCCN1C(=O)c2cccc3cccc(c23)C1=O)Nc1ccccc1[N+](=O)[O-]	-
COc1ccc(OCC(=O)Nc2sc3c(c2C#N)CCC3)cc1	-
c1ccc2[nH]c(CCn3c4c(c5ccccc53)CCCC4)nc2c1	-
C[C@H](CO)N1C[C@H](C)[C@H](CN(C)Cc2cccc(F)c2)Oc2cc(-c3ccccc3)ccc2S1(=O)=O	-
CN(CC(=O)Nc1cccc(Cl)c1)S(=O)(=O)c1ccc2ccccc2c1	-
CC(CC(N)=O)OC(=O)c1cc(Cl)cc(O)c1O (stereo unspecified)	-
